Assay [1] is described as follows: Quantitative High-Throughput drug screen in 47 multiple myeloma cell lines against the NCATS MIPE library collection: FR4_PLB cell viability assay (AID 1918924; further: nearly all actives have a fitted effect of over 35% in size; further: potency means the concentration at half of the fitted maximal effect). The method, boiled down: (§1)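 Luminescent ATP measurement with CellTiter-Glo gives viability, scaled between DMSO-only wells (100%) and media-only wells (0%). Cells, 500 per well, faced library compounds for 48 hours at 37C.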

The nature of assay [2]: Quantitative High-Throughput drug screen in 47 multiple myeloma cell lines against the NCATS MIPE library collection: EJM_DSMZ cell viability assay (AID 1918926; further: nearly all actives have a fitted effect of over 30% in size; further: potency means the concentration at half of the fitted maximal effect). The method, boiled down: (§2)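 Relative luminescence from CellTiter-Glo served as the viability signal, referenced to DMSO-treated (100%) and cell-free medium (0%) controls. Treatment lasted 48 hours at 37C with 500 cells per well.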

A short description of assay [3]: Quantitative High-Throughput drug screen in 47 multiple myeloma cell lines against the NCATS MIPE library collection: AMO1_DSMZ cell viability assay (AID 1918927; further: nearly all actives have a fitted effect of over 30% in size; further: potency means the concentration at half of the fitted maximal effect). The method, boiled down: as §2
Assay [4] can be described thus: Quantitative High-Throughput drug screen in 47 multiple myeloma cell lines against the NCATS MIPE library collection: ARD_JJKsccE7 cell viability assay (AID 1918929; further: potency means the concentration at half of the fitted maximal effect). An outline of the steps:
as §2

Assay [5] in a line: Quantitative High-Throughput drug screen in 47 multiple myeloma cell lines against the NCATS MIPE library collection: Karpas620_DSMZ cell viability assay (AID 1918959). Further: nearly all actives have a fitted effect of over 30% in size. Further: potency means the concentration at half of the fitted maximal effect. The method, boiled down: as §1
A short description of assay [6]: Quantitative High-Throughput drug screen in 47 multiple myeloma cell lines against the NCATS MIPE library collection: KMM1_JCRB cell viability assay (AID 1918960). Further: nearly all actives have a fitted effect of over 30% in size. Further: potency means the concentration at half of the fitted maximal effect. An outline of the steps: (§3)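 Myeloma cells at 500 per well in 1536-well format treated with MIPE 4.0 library by pin transfer for 48 h at 37C, 5% CO2. Viability from ATP luminescence (CellTiter-Glo), normalized to DMSO (100%) and media-only (0%) wells.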

Assay [7] can be described thus: Quantitative High-Throughput drug screen in 47 multiple myeloma cell lines against the NCATS MIPE library collection: KHM11_PLB cell viability assay (AID 1918962). Further: nearly all actives have a fitted effect of over 35% in size. Further: potency means the concentration at half of the fitted maximal effect. An outline of the steps: as §1
Assay [8] in a line: Quantitative High-Throughput drug screen in 47 multiple myeloma cell lines against the NCATS MIPE library collection: JIM3_ECACC cell viability assay (AID 1918963; further: nearly all actives have a fitted effect of over 35% in size; further: potency means the concentration at half of the fitted maximal effect). The method, boiled down: as §1
The nature of assay [9]: Quantitative High-Throughput drug screen in 47 multiple myeloma cell lines against the NCATS MIPE library collection: H1112_PLB cell viability assay (AID 1918967; further: nearly all actives have a fitted effect of over 30% in size; further: potency means the concentration at half of the fitted maximal effect). An outline of the steps: as §2
Assay [10] in a line: Quantitative High-Throughput drug screen in 47 multiple myeloma cell lines against the NCATS MIPE library collection: Karpas25_ECACC cell viability assay (AID 1918968; further: nearly all actives have a fitted effect of over 35% in size; further: potency means the concentration at half of the fitted maximal effect). The method, boiled down:
as §2

The nature of assay [11]: Quantitative High-Throughput drug screen in 47 multiple myeloma cell lines against the NCATS MIPE library collection: KMS27_JCRB cell viability assay (AID 1918970). Further: nearly all actives have a fitted effect of over 30% in size. Further: potency means the concentration at half of the fitted maximal effect. The note with it: KMS27 myeloma cells, CellTiter-Glo ATP viability, 48 h; viability (% of DMSO): at 45.8 µM (top of the series). The method, boiled down:
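Viability inhibition screen, 48 h compound exposure, luminescent ATP read-out.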

The nature of assay [12]: Quantitative High-Throughput drug screen in 47 multiple myeloma cell lines against the NCATS MIPE library collection: KMS12BM_JCRB cell viability assay (AID 1918971). Further: nearly all actives have a fitted effect of over 35% in size. Further: potency means the concentration at half of the fitted maximal effect. The method, boiled down:
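Inhibition of cell viability is measured here. Each line was plated at 500 cells per well, treated with MIPE 4.0 drugs, kept 48 hours at 37C, then assayed for ATP content by CellTiter-Glo luminescence.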

Assay [13] is described as follows: Quantitative High-Throughput drug screen in 47 multiple myeloma cell lines against the NCATS MIPE library collection: Delta47_JCRB cell viability assay (AID 1918925; further: nearly all actives have a fitted effect of over 45% in size; further: potency means the concentration at half of the fitted maximal effect). The method, boiled down:
as §2

A short description of assay [14]: Quantitative High-Throughput drug screen in 47 multiple myeloma cell lines against the NCATS MIPE library collection: JIM1_ECACC cell viability assay (AID 1918964; further: potency means the concentration at half of the fitted maximal effect). An outline of the steps: as §2
Assay [15] is described as follows: Quantitative High-Throughput drug screen in 47 multiple myeloma cell lines against the NCATS MIPE library collection: INA6_PLB cell viability assay (AID 1918965; further: nearly all actives have a fitted effect of over 55% in size; further: potency means the concentration at half of the fitted maximal effect). The method, boiled down: (§4)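 Steps: seed 500 cells per well; pin-transfer MIPE 4.0 library; incubate 48 h at 37C, 5% CO2, humidified; add CellTiter-Glo, 5 min room temperature; read luminescence.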
Assay [16] can be described thus: Quantitative High-Throughput drug screen in 47 multiple myeloma cell lines against the NCATS MIPE library collection: JJN3_DSMZ cell viability assay (AID 1918966; further: nearly all actives have a fitted effect of over 50% in size; further: potency means the concentration at half of the fitted maximal effect). An outline of the steps:
as §2

The nature of assay [17]: Quantitative High-Throughput drug screen in 47 multiple myeloma cell lines against the NCATS MIPE library collection: ARP1_JJKsccF8 cell viability assay (AID 1918928; further: nearly all actives have a fitted effect of over 40% in size; further: potency means the concentration at half of the fitted maximal effect). The method, boiled down: as §3
A short description of assay [18]: Quantitative High-Throughput drug screen in 47 multiple myeloma cell lines against the NCATS MIPE library collection: Karpas417_ECACC cell viability assay (AID 1918961). The conditions noted are these: Karpas417 myeloma viability, CellTiter-Glo ATP luminescence, 48 h; viability (% of DMSO): at 45.8 µM (top of the series). The method, boiled down: as §4

Results filed as inconclusive are left out. Active and inactive are the calls of the source. The call rests on the fitted dose curve; in most records, active means well fitted curve in the direction sought with a large enough effect; inconclusive means small, poorly fitted or top-dose-only effect, or another doubt; inactive means no such curve, though single readings can be large; an effect the other way counts as inactive or inconclusive.

On to `NC[C@H]1O[C@H](O[C@@H]2[C@@H](O)[C@@H](O[C@H]3O[C@H](CO)[C@@H](O)[C@H](N)[C@@H]3O)[C@H](N)C[C@@H]2N)[C@H](O)[C@@H](O)[C@H]1O`, for which the Potency result in assay [1], in assay [2], in [3], in [4], in [5] and in assay [6] was “inactive” in each case. The Potency result in [7], in assay [8], in assay [9], in assay [10], in assay [11] and in assay [12] was “inactive” in each case.

Turning to `CCCCCCOC(=O)N=C(N)c1ccc(NCc2nc3cc(C(=O)N(CCC(=O)OCC)c4ccccn4)ccc3n2C)cc1`, the Potency in assay [1] is 23.5 µM (active); in assay [13] it was 16.6 µM (active); in [4] it was 14.8 µM (active); in assay [5] it was 7.43 µM (active); in assay [6] it was 16.6 µM (active); in assay [14], 8.33 µM (active). In addition, the Potency in assay [15] is 16.6 µM (active); in assay [16] it was 18.7 µM (active); in assay [11], 11.8 µM (active); in [12], 16.6 µM (active).

On to `C[C@H]1[C@H](O)O[C@@H]2O[C@@]3(C)CC[C@@H]4[C@H](C)CC[C@@H]1[C@@]24OO3`, for which the Potency in assay [1] is 6.62 µM (active); in [13] it was 5.9 µM (active); in assay [17], 1.66 µM (active); in [4], 4.18 µM (active); in assay [5], 5.26 µM (active); in assay [15], 1.66 µM (active). Further, the figures for the Potency in [9], in assay [10] and in assay [12] were 16.6 µM (active), 1.66 µM (active) and 1.66 µM (active), respectively.

`CCCC1OC2C[C@@H]3[C@H]4CCC5=CC(=O)C=C[C@]5(C)[C@H]4C(O)C[C@]3(C)[C@]2(C(=O)CO)O1` (some centres undefined): the Potency entry in assay [1], in assay [3], in [5], in [15], in [9] and in [11] was “inactive” throughout. Moreover, the Potency in [2] was 11.8 µM (active); in assay [17], 0.469 µM (active); in assay [4] it was 0.0118 µM (active); in assay [10], 0.0132 µM (active); in assay [12], 20.9 µM (active).

Take `CN(C)N=Nc1nc[nH]c1C(N)=O`: the Potency result in assay [1], in assay [2], in [3], in assay [8], in assay [9] and in [10] was “inactive” in each case. In assay [12], the Potency entry was “inactive”. Besides, the Potency is 0.187 µM (active) in assay [4], 0.935 µM (active) in assay [6] and 2.64 µM (active) in assay [15].

Turning to `O=C(O)c1ccc(O)c2ncc(N3CCOCC3)cc12`, the Potency entry in assay [1], in assay [2], in assay [7] and in assay [15] was “inactive” in each case. Further, the Potency was 20.9 µM (active) in [3]; 18.7 µM (active) in [5]; 18.7 µM (active) in assay [8]; 20.9 µM (active) in assay [14]; 18.7 µM (active) in assay [10]; 23.5 µM (active) in [11].

Turning to `CN(CC=CC#CC(C)(C)C)Cc1cccc2ccccc12`, the Potency result in [1], in assay [13], in assay [3], in assay [17], in assay [5] and in [6] was “inactive” throughout. Besides, the Potency entry in assay [14] and in assay [11] was “inactive” in each case.

Take `COc1ccc2nc3cc(Cl)ccc3c(Nc3cc(CN4CCCC4)c(O)c(CN4CCCC4)c3)c2n1`: the Potency in [1] is 23.5 µM (active); in assay [13], 16.6 µM (active); in assay [17], 29.6 µM (active); in assay [7] it was 20.9 µM (active); in assay [15], 7.43 µM (active); in assay [9] it was 18.7 µM (active). The Potency in [10] was 14.8 µM (active); in assay [12], 11.8 µM (active).

With `CN(C)CCN(Cc1ccc(Cl)cc1)c1ccccn1`, the Potency result in [1], in assay [17], in assay [4], in assay [5], in [6] and in [8] was “inactive” throughout. Also, the Potency result in assay [16] and in assay [12] was “inactive” each time. The Potency in assay [13] was 9.35 µM (active); in assay [15], 20.9 µM (active).

As for `CN(C)CCN(C)C(=O)c1ccc(NC(=O)Nc2ccc(-c3nc(N4CCOCC4)c4ccn(CC(F)(F)F)c4n3)cc2)cc1`, the Potency in assay [1] was 0.0372 µM (active); in [13], 0.0264 µM (active); in [3] it was 0.418 µM (active); in assay [17], 0.0264 µM (active); in assay [4], 0.0235 µM (active); in [8], 0.105 µM (active). In addition, the Potency in assay [14] is 0.001 µM (active); in assay [16] it was 0.0372 µM (active); in assay [9], 3.32 µM (active); in [11] it was 0.001 µM (active); in assay [12], 0.209 µM (active).

Regarding `CS(=O)(=O)c1ccc(C2=C(c3ccccc3)C(=O)OC2)cc1`, the Potency result in assay [1], in assay [2], in assay [17], in [4], in assay [5] and in assay [6] was “inactive” in each case. Moreover, the Potency result in [18], in [8], in assay [15], in assay [10], in assay [11] and in assay [12] was “inactive” each time.

Regarding `CC[C@H](NC(=O)[C@H](C)NC)C(=O)N1C[C@@H](O)C[C@H]1Cc1c(-c2[nH]c3cc(F)ccc3c2C[C@H]2C[C@H](O)CN2C(=O)[C@H](CC)NC(=O)[C@H](C)NC)[nH]c2cc(F)ccc12`, the Potency entry in assay [1], in [7], in [16] and in assay [12] was “inactive” each time. The Potency in assay [13] is 16.6 µM (active); in assay [3] it was 4.69 µM (active); in [6], 14.8 µM (active); in assay [8], 1.48 µM (active); in assay [14], 2.09 µM (active); in [15] it was 11.8 µM (active). Also, the Potency in assay [9] is 11.8 µM (active); in assay [10] it was 16.6 µM (active); in [11], 0.935 µM (active).

As to `CCCCC(C)(C)[C@H](O)C=C[C@H]1[C@H](O)CC(=O)[C@H]1CC=CCCCC(=O)O`, the Potency entry in [1], in assay [4], in assay [5], in assay [14] and in [11] was “inactive” in each case. For the same molecule, the Potency is 5.9 µM (active) in assay [2]; 23.5 µM (active) in assay [17]; 20.9 µM (active) in [8]; 23.5 µM (active) in assay [15]; 18.7 µM (active) in [10]; 18.7 µM (active) in [12].

Turning to `C#CCN(C)CC1=Cc2ccccc2Oc2ccccc21`, the Potency result in [1], in assay [2], in assay [17], in assay [5], in assay [6] and in [8] was “inactive” in each case. Besides, the Potency entry in [14] and in assay [9] was “inactive” each time. Besides, the Potency in [12] is 16.6 µM (active).

As for `CN[C@@H]1[C@@H](O)[C@@H](O[C@@H]2[C@@H](O)[C@H](O[C@H]3O[C@H](CN)[C@@H](O)[C@H](O)[C@@H]3O)[C@@H](N)C[C@@H]2NC(=O)[C@@H](O)CN)OC[C@]1(C)O`, the Potency result in assay [1], in [2], in [3], in assay [4], in [5] and in [6] was “inactive” each time. The Potency entry in assay [18], in assay [14], in assay [15] and in assay [16] was “inactive” throughout.

The record behind these values is PubChem BioAssay (NCATS).
